ROMK primary – ROMK potassium channel modulators, primary screen, cell-based, thallium flux, MLSMR library; ATP-sensitive inward rectifier potassium channel 1 (Homo sapiens), P48048; 130,000 compounds, 2% hits; B-score at 10 µM; Tet-inducible ROMK, thallium flux fluorescence; actives lie on both sides; AID 1918, 2009;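 active = signal ratio slope over the read window, or its plate-corrected B-score, at least 3 SD from the plate mean, either direction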;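 note: B-score of the F/F0 ratio slope over 7 to 12 s after thallium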
Lmaj promast – Leishmania major promastigote growth inhibition, primary screen | Leishmania major promastigotes, resazurin fluorescence viability | 200,000 compounds, 9% hits | inhibition, % at 10 µM; in the data active = inhibition above about 50%;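 note: promastigotes grown with compound for 44 hours at 28 °C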
WT yeast gro inh – growth inhibition of WT strain, primary screen, mitochondrial fusion inhibitor project, WT and mutant strains, chemical genetic. mitochondrial fusion phenotypic screen. inhibition, % at 10 µM. 190,000 compounds, 2.1% hits; in the data active = inhibition above about 58%; tested in S. cerevisiae
Calpain2 inh – inhibitors of pig calpain II, primary screen, biochemical, fluorogenic peptide substrate, 1536-well; inhibition, % at 16 µM; purified calpain II, 30 min; 220,000 compounds, 0.37% hits; AID 1236, 2008;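 active = inhibition above about 50%, limit read from the data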
Cl transport mod – KCC2 cotransporter modulators, thallium flux, primary screen, cell-based, HEK293 KCC2, FluoZin-2 fluorescence, MLSMR; B-score of Tl+ flux slope (higher = more flux/activation; lower = inhibition) at 10 µM; 190,000 compounds, 2.2% hits; AID 1456, 2008; KCC2 cells, thallium flux FluoZin-2 fluorescence;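 active = thallium flux slope and its plate-corrected score both differing from the plate sample mean at a set confidence after two filtering rounds, in either direction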;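 note: slope of fluorescence scaled to starting intensity during 10 to 20 s after thallium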
Target sequence (Q9H2X9 whole entry, looked up): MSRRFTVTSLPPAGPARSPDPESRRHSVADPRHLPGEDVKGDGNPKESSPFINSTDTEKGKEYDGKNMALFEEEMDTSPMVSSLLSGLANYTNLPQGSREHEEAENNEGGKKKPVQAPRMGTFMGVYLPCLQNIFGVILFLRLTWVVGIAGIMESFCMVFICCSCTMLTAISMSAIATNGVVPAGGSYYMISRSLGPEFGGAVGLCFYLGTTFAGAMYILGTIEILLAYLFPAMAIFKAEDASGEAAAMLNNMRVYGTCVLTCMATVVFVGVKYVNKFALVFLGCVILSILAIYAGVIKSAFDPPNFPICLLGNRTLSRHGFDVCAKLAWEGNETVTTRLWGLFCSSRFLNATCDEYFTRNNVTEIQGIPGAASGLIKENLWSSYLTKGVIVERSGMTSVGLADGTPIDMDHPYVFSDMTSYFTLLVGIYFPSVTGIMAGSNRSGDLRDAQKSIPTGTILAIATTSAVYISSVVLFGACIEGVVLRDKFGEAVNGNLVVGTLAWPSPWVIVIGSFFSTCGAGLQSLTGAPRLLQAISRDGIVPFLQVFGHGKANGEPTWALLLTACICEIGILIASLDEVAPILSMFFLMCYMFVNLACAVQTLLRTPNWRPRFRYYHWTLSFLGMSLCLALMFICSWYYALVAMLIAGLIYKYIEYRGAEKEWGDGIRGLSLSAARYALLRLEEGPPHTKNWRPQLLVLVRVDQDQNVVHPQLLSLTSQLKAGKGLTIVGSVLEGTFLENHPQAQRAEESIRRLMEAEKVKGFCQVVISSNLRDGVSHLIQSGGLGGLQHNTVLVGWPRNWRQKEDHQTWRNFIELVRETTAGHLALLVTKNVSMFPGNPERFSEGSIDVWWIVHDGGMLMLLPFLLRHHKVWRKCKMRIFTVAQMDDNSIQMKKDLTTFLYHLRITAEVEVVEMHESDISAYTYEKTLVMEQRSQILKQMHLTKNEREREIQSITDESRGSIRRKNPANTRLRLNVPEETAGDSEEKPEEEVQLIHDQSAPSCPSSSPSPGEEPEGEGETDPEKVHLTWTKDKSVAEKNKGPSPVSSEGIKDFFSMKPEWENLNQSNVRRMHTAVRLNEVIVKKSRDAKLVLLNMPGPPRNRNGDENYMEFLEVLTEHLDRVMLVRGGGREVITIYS
An asterisk follows results filed as active; i = inactive; / = no result shown. Compounds with a hit are over-represented: about 12% of the library has one in this group of screens.

SMILES	ROMK primary	Lmaj promast	WT yeast gro inh	Calpain2 inh	Cl transport mod
S=c1nc(C2CCCCC2)[nH]c2ccccc12	3.07*	-4.3	4.9	-3.5	86.1*
COc1ccc(CCN2C(=NC(=O)CC(C)C)SC3CS(=O)(=O)CC32)cc1OC (stereo not drawn)	-0.0252	/	/	-2.7	0.537
Cc1[nH]c2ccc(Br)cc2c(=O)c1CN1CCCCC1	-0.901	8.0	-2.3	-2.6	/
Cn1c(=O)[nH]c(=O)c2c1nc(N1CCCCC1)n2C/C=N/Nc1ccc(C(=O)O)cc1	/	/	/	20.1	1.57
CCCC(=O)Nc1ccc(Sc2ccc([N+](=O)[O-])cc2)cc1	/	-6.3	15.7	58.0*	0.424
COc1ccccc1C1CCN(c2ccc([N+](=O)[O-])c(OC)c2)CC1	/	/	/	12.5	-1.35
C=CCc1cc(Cl)ccc1OCCOCCN(C)C	-1.02	100.1*	24.6	10.6	-0.289
Cc1ccc(/C=C/C2=NN(Cc3ccccc3Cl)C(=O)CC2)cc1	0.0919	-0.9	59.3*	-0.3	0.308
CC(C)N(CC(=O)Nc1ccc(Cl)cc1C(F)(F)F)C(=O)CCl	0.537	3.3	-15.8	6.1	0.736
O=C(CSc1nnc(CCc2ccccc2)n1-c1ccc(Cl)cc1)NCc1ccccc1	-2.26	100.0*	21.1	-1.9	-1.58
COc1cc(/C=N/NC(=O)COc2c(C)cc([N+](=O)[O-])cc2C)ccc1OC(=O)c1ccccc1Br	-1.29	72.8*	14.8	-62.3	0.832
Cc1ccc(N(C)C(=O)n2cnc3ccccc32)cc1	-0.218	-4.8	-6.8	9.2	-1.62
COc1cccc(CCNC(=O)CC2C(=O)NCCN2Cc2ccc(Cl)c(F)c2)c1 (stereo not drawn)	-0.318	-1.2	31.4	-10.6	0.165
O=C(/C=C/c1ccccc1)NC(NC(=S)Nc1cccc(O)c1)C(Cl)(Cl)Cl (stereo not drawn)	-1.26	92.8*	-15.7	-40.3	-1.85
CN(CC(=O)NCCN1CCN(c2ccccc2)CC1)S(=O)(=O)c1ccc2c(c1)CCC(=O)N2	/	5.1	-3.1	-33.9	/
CN1CCN(NC(=O)c2cccc(C(F)(F)F)c2)CC1	/	/	/	6.0	0.353
Cc1ccc(C(C)NC(=O)/C(C#N)=C\c2c(C)[nH]c3ccccc23)cc1 (stereo not drawn)	1.76	0.2	87.8*	42.7	0.63
O=C(c1ccc(COc2ccccc2Cl)o1)N1CCN(c2ccccc2)CC1	/	0.7	50.8	20.7	-1.74
Cc1ccc(C)c2[nH]c(=O)c(CCNC(=O)c3ccco3)cc12	-0.0261	-6.0	-10.4	-4.7	0.598
CS(=O)(=O)N(CC(=O)Nc1cc(Cl)ccc1Cl)c1ccccc1Cl	-2.56	27.6	11.8	-4.0	-0.167
O=C(c1ccc(C(F)(F)F)cc1)C1CCCN(Cc2cccn2-c2ncccn2)C1 (stereo not drawn)	-1.14	70.9*	-9.5	-20.1	1.21
COc1ccccc1-n1c([S-])c(C(=O)Nc2ccccc2C(F)(F)F)[n+]2ccc(C(=O)NCCO)cc12	0.575	1.0	-10.4	68.7*	0.337
Cc1cc(N)n2ncc(-c3ccc(F)cc3)c2n1	0.397	8.9	9.9	-61.6	-0.241
O=C(Nc1ccc(OC(F)F)c(Cl)c1)c1ccccn1	-0.0772	21.8	6.7	40.9	-0.626
CCc1ccc(OCC(=O)NNC(=O)Cc2cccs2)cc1	/	-8.4	-1.6	-55.8	1.71
SMILES	ROMK primary	Lmaj promast	WT yeast gro inh	Calpain2 inh	Cl transport mod
C=CCc1cccc(/C=N/NC(=O)c2ccccc2OC)c1O	0.977	98.4*	8.1	43.2	-0.303
CCOC(=O)c1sc(NC(=O)Nc2ccccc2Cl)cc1C	/	79.8*	33.8	-0.1	-0.163
CC(C)NCC(O)Cn1c2c(c3ccccc31)CCc1c-2cnn1-c1ccccc1 (stereo not drawn)	-0.959	100.5*	11.2	-492.1	/
COc1ccc(CN2C3CCCC2CC(NC(=O)/C=C/c2ccccc2)C3)cc1 (stereo not drawn)	-0.922	87.5*	-2.3	-7.4	0.112
COc1ccc(-c2cc(C(F)(F)F)nc(S(=O)(=O)CCCC(=O)Nc3cccnc3Cl)n2)cc1OC	-0.425	81.6*	-20.7	-53.3	/
COc1ccc(C(C)C)cc1S(=O)(=O)N1CCN(c2ccccc2)CC1	0.0729	2.6	66.2*	42.2	-1.51
CC1=C(C)/C(=N\OS(=O)(=O)c2ccccc2)C=CC1=O	-4.31*	100.5*	79.9*	-115.3	/
Cc1ccc(S(=O)(=O)N2CCCCC2)cc1NC(=O)COC(=O)c1ccc2c(c1)OCO2	-0.985	-1.3	13.2	55.5*	-0.00892
Cc1ccc2nc(-c3ccc(NC(=O)CNC4CC4)cc3)sc2c1	-0.201	16.2	59.3*	-124.6	0.0773
COc1ccccc1N1CCN(CC(O)COc2c(OC)cccc2OC)CC1 (stereo not drawn)	/	-1.8	-10.0	-22.4	/
COc1ccc(CN2CCC(N3CCC(C(=O)N4CCOCC4)CC3)CC2)c(F)c1	0.644	78.0*	10.3	-1.7	0.277
Cc1cc2ccccc2c(=O)n1CC(=O)N(C)c1ccc(F)cc1	0.373	-3.0	11.2	-18.9	0.181
CCCSc1nc2c(=O)[nH][nH]c(=O)c2n1Cc1ccccc1	0.742	-7.3	-2.5	23.2	-0.68
CC1(c2ccccc2)CC(C)(C)N2C(=O)C3(C(C#N)=C(N)Oc4cc(O)ccc43)c3cccc1c32 (stereo not drawn)	-0.282	12.2	1.1	-17.8	/
Cc1sc2nc(CN3CCOCC3)[nH]c(=S)c2c1C	8.62*	-1.0	-16.8	-5.0	73.4*
NNC(=O)C1CCCN1S(=O)(=O)c1ccc(Cl)cc1 (stereo not drawn)	-0.661	11.2	-9.5	-16.4	0.495
O=C1/C(=C\c2cccnc2)Sc2ccccc21	/	99.6*	15.0	18.6	-1.05
O=c1oc2cc(O)ccc2cc1-c1nc2c(s1)CCc1ccccc1-2	/	-11.8	98.0*	-243.1	i
C=CCn1c(SCC(=O)N(CC)CC)nc(O)cc1=O	/	-5.0	9.1	-17.0	1.74
COC(=O)c1ccc(N2CCN(C(C)=O)CC2)c(NC(=O)c2cccnc2)c1	0.212	-5.6	1.7	-19.8	-0.0477
C=CCn1c(SCC(N)=O)nc(C)cc1=O	-1.28	-2.6	60.9*	1.3	-0.523
COC(=O)c1cccc(C(=O)N2CCCC(CNC(=O)c3ccccc3Cl)C2)c1 (stereo not drawn)	/	/	/	-11.6	6.79e-05
CCNS(=O)(=O)c1ccc(NC(=O)CC(C)c2ccccc2)cc1 (stereo not drawn)	-0.2	1.4	-0.4	5.4	0.14
CC(C)C(=O)N(c1cc2sc(=O)oc2c2ccccc12)S(=O)(=O)c1cccs1	0.604	50.3*	91.9*	-91.0	/
Cc1ccc2sc(NNC(=O)c3cc(-c4cccs4)nc4ccccc34)nc2c1C	-0.287	2.4	30.8	-34.0	-0.225
CCOc1ccc(OCC)c(NC(=O)Nc2ccc3c(c2)N(C)C(=O)CS3)c1	/	66.9*	49.8	3.0	-0.94
COc1ccc(CN2CCN(C3CCOCC3)CC2CCO)c(C)c1C (stereo not drawn)	0.811	81.1*	-3.0	6.1	/
